For some assays here: Entries with a potency or affinity are not part of this list. Active and inactive are the calls of the source. Unless noted, how the calls were made is not given here.
Experiments:
[1] = antimalarial activity against Dd2 strain (AID 2302;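 active means growth inhibition above 50% at the single 2 µM test dose, taken to imply half-maximal potency below 2 µM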;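 further: 0% = DMSO untreated growth and 100% = chloroquine plus artemisinin killed control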); conditions: P. falciparum Dd2 in RBCs, LDH growth readout, 72 h; at 2 µM; stronger effect = higher value
[2] = HepG2 cytotoxicity, primary screen, cytotoxicity control for P. falciparum antimalarial project, cell-based, ATP luminescence (AID 2303;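 active means inhibition above 50%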;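 further: 0% = DMSO wells and 100% = digitonin-killed cells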); conditions: HepG2 viability, 24-48 h, at 10 µM, stronger effect = higher value
[3] = target: L-lactate dehydrogenase (Plasmodium falciparum (isolate CDC / Honduras)) (UniProt Q27743); assay: PfLDH activity inhibition – cell lysate, 3D7 strain, counter-screen for P. falciparum growth inhibition project (AID 2304);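 further: 0% = vehicle and 100% = reference inhibitor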; conditions: P. falciparum 3D7 crude extract, LDH APAD/NBT absorbance; at 2 µM; stronger effect = higher value
[4] = inhibition of 3D7 malaria parasite growth – strain 3D7 (AID 2306);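 further: 0% = DMSO wells and 100% = chloroquine plus artemisinin control wells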; conditions: P. falciparum 3D7 erythrocytic growth, LDH absorbance, 72 h; at 2 µM; stronger effect = higher value
[5] = target: Calcium-dependent protein kinase 1 (Plasmodium falciparum (isolate 3D7)) (UniProt P62344); assay: PfCDPK1 kinase inhibitors, biochemical, TCAMS library (AID 1159585; cut-off not given, nearly all actives have IC50 up to about 0.98 µM;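 further: inhibitors leave more ATP so luminescence rises with inhibition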); conditions: recombinant PfCDPK1, Kinase-Glo ATP depletion luminescence
[6] = target: Plasmodium falciparum protein kinase 6 (PK6, PF3D7_1337100) (UniProt Q8IDW1); assay: PfPK6 kinase inhibitors, biochemical, TCAMS library (AID 1159586); conditions: recombinant PfPK6, Kinase-Glo ATP depletion luminescence
[7] = target: Protein kinase 7 (PK7), Plasmodium falciparum 3D7 (PF3D7_0213400) (UniProt Q7YTF7); assay: inhibition of Plasmodium PK7 catalytic activity – biochemical, TCAMS antimalarial set, Kinase-Glo luminescence (AID 1159587); conditions: recombinant PfPK7, Kinase-Glo ATP depletion luminescence
[8] = target: Calcium-dependent protein kinase 4 (Plasmodium falciparum (isolate 3D7)) (UniProt Q8IBS5); assay: PfCDPK4 kinase inhibitors, biochemical, TCAMS library (AID 1159588; cut-off not given, nearly all actives have IC50 up to about 0.91 µM); conditions: recombinant PfCDPK4, Kinase-Glo ATP depletion luminescence
Calcium-dependent protein kinase 4 (Plasmodium falciparum (isolate 3D7)), sequence (Q8IBS5 whole entry, looked up): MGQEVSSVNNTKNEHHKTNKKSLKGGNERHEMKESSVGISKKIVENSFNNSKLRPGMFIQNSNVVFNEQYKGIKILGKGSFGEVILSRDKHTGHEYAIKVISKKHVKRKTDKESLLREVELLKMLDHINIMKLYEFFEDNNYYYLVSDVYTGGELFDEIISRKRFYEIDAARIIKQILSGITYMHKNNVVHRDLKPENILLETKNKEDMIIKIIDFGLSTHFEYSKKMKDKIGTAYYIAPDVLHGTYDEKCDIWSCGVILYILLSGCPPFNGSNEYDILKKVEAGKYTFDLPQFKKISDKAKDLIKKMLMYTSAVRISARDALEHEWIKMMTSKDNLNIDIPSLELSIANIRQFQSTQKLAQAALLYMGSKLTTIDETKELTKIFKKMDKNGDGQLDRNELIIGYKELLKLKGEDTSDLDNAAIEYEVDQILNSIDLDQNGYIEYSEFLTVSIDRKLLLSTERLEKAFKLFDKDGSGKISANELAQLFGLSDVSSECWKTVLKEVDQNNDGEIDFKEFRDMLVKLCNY

Plasmodium falciparum protein kinase 6 (PK6, PF3D7_1337100), sequence (Q8IDW1 1-305): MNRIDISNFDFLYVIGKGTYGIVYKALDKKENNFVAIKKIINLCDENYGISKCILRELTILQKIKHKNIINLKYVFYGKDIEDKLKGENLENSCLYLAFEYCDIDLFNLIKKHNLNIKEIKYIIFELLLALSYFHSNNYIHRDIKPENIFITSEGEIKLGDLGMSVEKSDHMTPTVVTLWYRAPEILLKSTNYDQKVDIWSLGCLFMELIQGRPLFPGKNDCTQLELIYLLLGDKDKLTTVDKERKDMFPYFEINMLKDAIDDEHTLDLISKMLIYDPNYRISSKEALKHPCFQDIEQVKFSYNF
Protein kinase 7 (PK7), Plasmodium falciparum 3D7 (PF3D7_0213400), sequence (Q7YTF7 1-343): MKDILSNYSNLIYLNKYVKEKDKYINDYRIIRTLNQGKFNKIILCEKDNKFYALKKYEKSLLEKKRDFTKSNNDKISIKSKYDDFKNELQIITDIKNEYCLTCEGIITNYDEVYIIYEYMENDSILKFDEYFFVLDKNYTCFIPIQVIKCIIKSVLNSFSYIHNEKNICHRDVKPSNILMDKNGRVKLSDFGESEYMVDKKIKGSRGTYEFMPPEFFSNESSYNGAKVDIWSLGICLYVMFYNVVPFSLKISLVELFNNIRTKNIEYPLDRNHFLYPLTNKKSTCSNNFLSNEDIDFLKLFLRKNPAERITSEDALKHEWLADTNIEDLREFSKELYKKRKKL
Calcium-dependent protein kinase 1 (Plasmodium falciparum (isolate 3D7)), sequence (P62344 whole entry, looked up): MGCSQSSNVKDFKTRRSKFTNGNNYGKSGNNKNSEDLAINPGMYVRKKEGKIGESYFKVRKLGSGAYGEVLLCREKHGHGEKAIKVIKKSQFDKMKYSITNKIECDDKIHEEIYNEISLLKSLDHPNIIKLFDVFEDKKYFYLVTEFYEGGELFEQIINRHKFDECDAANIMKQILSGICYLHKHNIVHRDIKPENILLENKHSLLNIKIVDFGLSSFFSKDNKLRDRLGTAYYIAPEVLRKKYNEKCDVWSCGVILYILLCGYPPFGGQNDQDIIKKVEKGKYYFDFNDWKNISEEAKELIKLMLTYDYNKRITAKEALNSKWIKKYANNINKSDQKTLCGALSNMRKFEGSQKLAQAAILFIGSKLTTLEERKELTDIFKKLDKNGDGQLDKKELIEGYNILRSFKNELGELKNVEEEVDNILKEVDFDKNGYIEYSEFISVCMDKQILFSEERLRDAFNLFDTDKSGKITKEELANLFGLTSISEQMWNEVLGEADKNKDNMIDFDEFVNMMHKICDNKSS
L-lactate dehydrogenase (Plasmodium falciparum (isolate CDC / Honduras)), sequence (Q27743 whole entry, looked up): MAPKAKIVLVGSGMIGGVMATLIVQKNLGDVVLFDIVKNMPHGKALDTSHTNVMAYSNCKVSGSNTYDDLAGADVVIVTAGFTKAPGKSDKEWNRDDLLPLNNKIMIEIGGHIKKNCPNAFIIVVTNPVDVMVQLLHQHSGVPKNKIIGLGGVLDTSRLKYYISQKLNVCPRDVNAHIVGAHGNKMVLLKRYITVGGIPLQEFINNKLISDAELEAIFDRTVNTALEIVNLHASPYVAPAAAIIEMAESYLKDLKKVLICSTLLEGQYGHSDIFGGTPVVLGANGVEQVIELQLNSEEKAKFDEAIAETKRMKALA

Nc1nccc2ccc(-c3ccc4nccn4c3)cc12
active: growth inhibition [1] 100% | growth inhibition [4] 101%
inactive: inhibition [2] 15% | inhibition [3] -2% | outcome [5] | outcome [6] | outcome [7] | outcome [8]

Cc1ccc(NC(=O)N2CCC(n3c(-c4ccccc4)nc4cccnc43)CC2)cc1F
inactive: inhibition [2] 23% | inhibition [3] 2% | outcome [5] | outcome [6] | outcome [7] | outcome [8]
active: growth inhibition [1] 85% | growth inhibition [4] 96%

COc1cc2c(cc1OC)C(C(=O)Nc1ccc(C(F)(F)F)cc1)C(c1cccs1)N(C)C2=O (stereo unspecified)
inactive: inhibition [2] 31% | inhibition [3] 2% | outcome [5] | outcome [6] | outcome [7] | outcome [8]
active: growth inhibition [1] 86% | growth inhibition [4] 99%

NCCCCc1c(-c2ccc(Cl)c(Cl)c2)[nH]c2ccc(Cl)cc12
active: growth inhibition [4] 97%
inactive: growth inhibition [1] 20% | inhibition [2] 33% | inhibition [3] -9% | outcome [5] | outcome [6] | outcome [7] | outcome [8]

Cc1c(C2CCN(CCCCNC(=O)c3ccc(-c4ccc(C#N)cc4)cc3)CC2)c2ccccc2n1CCO
inactive: inhibition [2] 28% | inhibition [3] 1% | outcome [5] | outcome [6] | outcome [7] | outcome [8]
active: growth inhibition [1] 99% | growth inhibition [4] 96%

O=C1C2=C(Nc3ccccc3SC2c2cccs2)c2ccccc21 (stereo unspecified)
inactive: inhibition [2] 8% | inhibition [3] 5% | outcome [5] | outcome [6] | outcome [7] | outcome [8]
active: growth inhibition [1] 93% | growth inhibition [4] 96%

O=C(/C=C/c1ccc(Cl)c(Cl)c1)NCCCCCN1CCC(NC(=O)c2ccc([N+](=O)[O-])cc2)CC1
active: growth inhibition [4] 100%
inactive: growth inhibition [1] 6% | inhibition [2] 36% | inhibition [3] -2% | outcome [5] | outcome [6] | outcome [7] | outcome [8]

NC(N)=NN=CC(=O)Nc1ccc(Br)cc1
inactive: growth inhibition [1] 1% | inhibition [2] 5% | inhibition [3] 0% | outcome [5] | outcome [6] | outcome [7] | outcome [8]
active: growth inhibition [4] 100%

O=C(/C=C/c1ccc(Cl)c(Cl)c1)NCCCCN1CCCN(C(=O)Nc2ccc(F)c(Cl)c2)CC1
inactive: growth inhibition [1] 2% | inhibition [3] 1% | outcome [5] | outcome [6] | outcome [7] | outcome [8]
active: inhibition [2] 69% | growth inhibition [4] 87%

CCCCCCOc1ccccc1C(=O)NCCOc1ccc(Cl)cc1
inactive: growth inhibition [1] 37% | inhibition [2] 16% | inhibition [3] 4% | outcome [5] | outcome [6] | outcome [7] | outcome [8]
active: growth inhibition [4] 84%

COC(=O)c1ccc(C2OC3(C(=O)c4ccccc4C3=O)C(OC)=C2Cl)cc1C(C)=O (stereo unspecified)
active: growth inhibition [1] 85% | growth inhibition [4] 99%
inactive: inhibition [2] -3% | inhibition [3] -2% | outcome [5] | outcome [6] | outcome [7] | outcome [8]

COc1ccc2ncc(Cl)c(N3CCC(CCNCc4ccc5c(n4)NC(=O)CS5)CC3)c2c1
inactive: inhibition [2] 33% | inhibition [3] 0% | outcome [5] | outcome [6] | outcome [7] | outcome [8]
active: growth inhibition [1] 82% | growth inhibition [4] 89%

CN1CCN(CCCN(C(=O)Nc2cc(C(F)(F)F)cc(C(F)(F)F)c2)c2ccccc2Cc2ccccc2)CC1
active: growth inhibition [1] 92% | growth inhibition [4] 89%
inactive: inhibition [2] 35% | inhibition [3] 0% | outcome [5] | outcome [6] | outcome [7] | outcome [8]

Cc1cc(N[C@@H](CC(C)C)C(=O)NCCc2ccccc2)nc(NCCc2cccs2)n1
active: growth inhibition [4] 89%
inactive: growth inhibition [1] 16% | inhibition [2] 0% | inhibition [3] -3% | outcome [5] | outcome [6] | outcome [7] | outcome [8]

N#Cc1cccc(Nc2nccc(Nc3ccc(Oc4ccccc4)cc3)n2)c1
active: growth inhibition [4] 94%
inactive: growth inhibition [1] 17% | inhibition [2] 12% | inhibition [3] -6% | outcome [5] | outcome [6] | outcome [7] | outcome [8]

O=C1CCCN1CCCNCc1ccc(-c2ccc(-c3nc4ccc(F)cc4[nH]3)cc2)cc1
active: growth inhibition [1] 99% | growth inhibition [4] 100%
inactive: inhibition [2] 16% | inhibition [3] -3% | outcome [5] | outcome [6] | outcome [7] | outcome [8]

CC(=O)CSC(C=Cc1ccc(N(C)C)cc1)=Nc1ccccc1
inactive: growth inhibition [1] 42% | inhibition [2] 38% | inhibition [3] -4% | outcome [5] | outcome [6] | outcome [7] | outcome [8]
active: growth inhibition [4] 81%

CCNc1cc(C(=O)N[C@@H](Cc2ccccc2)[C@H](O)CNCc2cc(C#N)ccc2OC)cc(N2CCCC2=O)c1
inactive: inhibition [2] -1% | inhibition [3] -3% | outcome [5] | outcome [6] | outcome [7] | outcome [8]
active: growth inhibition [1] 51% | growth inhibition [4] 85%

O=S(=O)(c1ccc2cc[nH]c2c1)N1CCC[C@@H]1CCN1CCC(c2c[nH]c3cnccc23)CC1
active: growth inhibition [4] 95%
inactive: growth inhibition [1] 0% | inhibition [2] 13% | inhibition [3] 0% | outcome [5] | outcome [6] | outcome [7] | outcome [8]

Cc1cc(Nc2ccccc2)nc(Nc2ccccc2)n1
active: growth inhibition [1] 74% | growth inhibition [4] 96%
inactive: inhibition [2] 0% | inhibition [3] -1% | outcome [5] | outcome [6] | outcome [7] | outcome [8]

CCOc1ccc2c(NN=Cc3ccccc3F)cc(C)nc2c1
inactive: inhibition [2] -1% | inhibition [3] -5% | outcome [5] | outcome [6] | outcome [7] | outcome [8]
active: growth inhibition [1] 77% | growth inhibition [4] 101%

CN(C(=O)c1nn(-c2ccccn2)c2nccc(-c3cccs3)c12)C1CCCCC1
active: growth inhibition [4] 87%
inactive: growth inhibition [1] 1% | inhibition [2] 4% | inhibition [3] -1% | outcome [5] | outcome [6] | outcome [7] | outcome [8]

COC(=O)CCCCOc1cc(Cc2cnc(N)nc2N)cc(OC)c1OC
active: growth inhibition [4] 97%
inactive: growth inhibition [1] -1% | inhibition [2] -10% | inhibition [3] -3% | outcome [5] | outcome [6] | outcome [7] | outcome [8]

Cc1ccc2nc3ccccc3c(NCCN3CCN(C)CC3)c2c1
active: growth inhibition [4] 101%
inactive: growth inhibition [1] 6% | inhibition [2] 19% | inhibition [3] -7% | outcome [5] | outcome [6] | outcome [7] | outcome [8]

Cc1cccc2[nH]c(-c3ccc(-c4ccc(CN5CCN(CCN6CCOCC6)CC5)cc4)s3)nc12
inactive: inhibition [2] 41% | inhibition [3] 3% | outcome [5] | outcome [6] | outcome [7] | outcome [8]
active: growth inhibition [1] 99% | growth inhibition [4] 100%

CC(C(=O)Nc1ccc(Br)cc1Br)N1CCN(C(=O)c2ccco2)CC1 (stereo unspecified)
inactive: inhibition [2] 3% | inhibition [3] -3% | outcome [5] | outcome [6] | outcome [7] | outcome [8]
active: growth inhibition [1] 84% | growth inhibition [4] 91%

CN=C(N)c1ccc(NC(=O)c2ccc(C(=O)Nc3ccc(C(N)=NC)cc3)cc2)cc1
inactive: inhibition [2] 6% | inhibition [3] 0% | outcome [5] | outcome [6] | outcome [7] | outcome [8]
active: growth inhibition [1] 91% | growth inhibition [4] 96%

CCNC(=O)Nc1cccc(-c2cccc(-c3nc4c(C)cccc4[nH]3)c2)c1
active: growth inhibition [4] 85%
inactive: growth inhibition [1] 31% | inhibition [2] 7% | inhibition [3] 4% | outcome [5] | outcome [6] | outcome [7] | outcome [8]

CC(C)C[C@@H](C(=O)Nc1ccc(Cc2ccc(NC(=O)[C@H](CC(C)C)N(C)C(=O)OC(C)(C)C)cc2)cc1)N(C)C(=O)OC(C)(C)C
active: growth inhibition [1] 57% | growth inhibition [4] 92%
inactive: inhibition [2] 17% | inhibition [3] 2% | outcome [5] | outcome [6] | outcome [7] | outcome [8]

COc1cc(NC(=O)/C=C/c2ccccc2OC(F)(F)F)cc(OCCN2CCC(O)(c3ccccc3)CC2)c1
active: growth inhibition [1] 50% | inhibition [2] 61% | growth inhibition [4] 102%
inactive: inhibition [3] 2% | outcome [5] | outcome [6] | outcome [7] | outcome [8]

C=CCOC(=O)N1CCC(CNCc2cccc(-c3cccc(-c4nc5c(C)cccc5[nH]4)c3)c2)C1 (stereo unspecified)
active: growth inhibition [1] 69% | growth inhibition [4] 102%
inactive: inhibition [2] 22% | inhibition [3] -2% | outcome [5] | outcome [6] | outcome [7] | outcome [8]

CC(C)(C)c1ccc(CN(C[C@@H](O)CNS(=O)(=O)c2cc(Cl)cc(Cl)c2)C(C)(C)C)cc1
active: growth inhibition [1] 94% | inhibition [2] 74% | growth inhibition [4] 98%
inactive: inhibition [3] -8% | outcome [5] | outcome [6] | outcome [7] | outcome [8]

CN1CCC(c2c[nH]c3ccc(NC(=O)Nc4ccc(-c5ccncc5)c(Cl)c4Cl)cc23)CC1
inactive: growth inhibition [1] 19% | inhibition [2] 27% | inhibition [3] -1% | outcome [5] | outcome [6] | outcome [7] | outcome [8]
active: growth inhibition [4] 102%

COc1ccc(NC(=O)c2ccc(NC(=O)c3ccc(Cl)cc3)cc2)cc1N1CCN(C)CC1
inactive: growth inhibition [1] 40% | inhibition [2] 23% | inhibition [3] -8% | outcome [5] | outcome [6] | outcome [7] | outcome [8]
active: growth inhibition [4] 98%

CCC1N=C(N)N=C(N)N1OCc1ccc(Cl)c(Cl)c1 (stereo unspecified)
inactive: inhibition [3] -4% | outcome [5] | outcome [6] | outcome [7] | outcome [8]
active: growth inhibition [1] 90% | inhibition [2] 54% | growth inhibition [4] 93%

COc1ccc(OC)c(Cc2cnc3nc(N)[nH]c(=O)c3c2C)c1
inactive: growth inhibition [1] 4% | inhibition [3] 3% | outcome [5] | outcome [6] | outcome [7] | outcome [8]
active: inhibition [2] 62% | growth inhibition [4] 98%

Cc1cc(F)ccc1-c1nc(NCCCN2CCCC2=O)nc2c1ccc(=O)n2-c1c(F)cccc1F
inactive: inhibition [2] -7% | inhibition [3] -5% | outcome [5] | outcome [6] | outcome [7] | outcome [8]
active: growth inhibition [1] 80% | growth inhibition [4] 88%

Reference: PubChem BioAssay
